# From PubChem
# Pf growth 48h = inhibits P. falciparum growth in the first generation, 48 h | 310,000 compounds, 5.9% hits | Potency, µM (top dose mostly 28.7 µM), inactives show top-dose activity change, negative = inhibition, hits mostly inhibitors | P. falciparum luciferase growth in erythrocytes, 48 h | AID 504832; active = well fitted inhibition curve with a large enough effect; inconclusive = small, poorly fitted or top-dose-only effect, or another doubt; inactive = no such curve, though single readings can be large or run the other way; note: potency is the fitted concentration of half-maximal effect; % is set by controls: 0 for no effect and ±100 for the full control effect
#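 Cell-based growth assay: transgenic P. falciparum expressing firefly luciferase, cultured in red cells within RPMI 1640 containing 0.5% w/v Albumax, 24 mM bicarbonate and gentamycin. A drop in luciferase activity indicates inhibition.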
# NS1 function inh = influenza NS1 inhibition | Potency, µM (series often up to 46.1 µM), inactives show at the highest dose activity, positive = more growth | 270,000 compounds, 0.4% hits | AID 2326; note: potency is the fitted concentration of half-maximal effect; actives are rising curves; nearly all actives have a fitted effect of over 50% in size
#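 OD600 was taken as the measure of yeast growth restored by compound in an NS1-expressing S. cerevisiae strain. Cells had been washed out of glucose medium and diluted 1:100 into galactose -URA medium, pH 6.0.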
# Pf growth 96h = P. falciparum growth inhibition at 96 hours | AID 504834 | Potency, µM (doses to about 28.7 µM), for inactives: at the top dose activity change, negative = inhibition, most hits filed as inhibitors | 320,000 compounds, 6.9% hits | P. falciparum luciferase reporter growth, 96 h; active = well fitted inhibition curve with a large enough effect; inconclusive = small, poorly fitted or top-dose-only effect, or another doubt; inactive = no such curve, though single readings can be large or run the other way; note: potency is the fitted concentration of half-maximal effect; % is set by controls: 0 for no effect and ±100 for the full control effect
#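 P. falciparum expressing integrated firefly luciferase grown in erythrocytes (2% hematocrit, 0.05% parasitemia final) with compounds for 96 hours at 37 C, 5% CO2. Growth inhibition read as loss of luminescence after adding luciferase detection reagent.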
# CHX counter = counter-screen hit for Shiga toxin inhibitors, cycloheximide | 300,000 compounds, 12% hits | cell reporter, cycloheximide protein synthesis inhibition counterscreen | max response, % | AID 2314; in the data active = max response mostly above about 13%, no sharp cut-off; inactive = mostly below about 14%; note: read at 38.3 µM for the half of the compounds with a filed dose; 0% is about no effect
# Shiga toxin inh = blocks Shiga toxin action in Vero cells; AID 2315; inhibition, % at 38.7 µM; 290,000 compounds, 9.2% hits; Vero cells, Shiga toxin protein synthesis inhibition reporter; in the data active = inhibition mostly above about 28%, no sharp cut-off; inactive = mostly below about 43%; note: 0% is about no effect
# SARS PLP yeast = SARS-CoV PLP inhibition in yeast. S. cerevisiae expressing SARS-CoV PLpro, growth rescue. Potency, µM (doses to about 32.9 µM), for the others: at the top dose activity, positive = growth rescue, most hits filed as activators. 330,000 compounds, 0.19% hits. AID 485353; note: potency is the fitted concentration of half-maximal effect; 0% is about no effect; nearly all actives have a fitted effect of over 55% in size
# Starred values were filed as active, the others as inactive; ? = inconclusive; nt = no result given. Compounds with a hit are over-represented: about 21% of the library has one in this group of screens. Unless noted, calls come from the whole dose curve.
SMILES,Pf growth 48h,NS1 function inh,Pf growth 96h,CHX counter,Shiga toxin inh,SARS PLP yeast
Cc1cccc(NCc2cc(Cl)cc(Cl)c2O)n1,10.4µM*,-24.1%,-1.2%,7.9,24.8,-63.9%
O=C(CSCc1ccccc1Cl)Nc1ccc2c(c1)OCCO2,114.2%,-41.1%,106.5%,57.9*,95.3*,4.0%
Cc1ccc(C2N(C)C(=O)c3ccccc3N2C)cc1 (configuration not stated),-1.6%,-16.1%,68.5%,6.0,-11.4,-2.8%
COc1ccc(-c2ocnc2C(=O)N2CCN(C(c3ccccc3)c3ccccc3)CC2)cc1,8.28µM*,nt,-2.6%,-2.7,8.3,-13.1%
O=C(CN1CCC(c2nc3ccccc3s2)CC1)NCc1cccs1,-14.2%,-7.7%,?,26.2*,33.3*,1.3%
c1ccc(CSc2nnc(-c3ccco3)o2)cc1,75.4%,-32.1%,46.8%,49.2*,108.6*,-0.9%
Cc1cc(Cl)ccc1NC(=S)NCc1ccccc1,-7.3%,-11.5%,1.7%,1.7,-3.9,-0.9%
CCCCc1ccc(NC(=S)Nc2ccc(Nc3ccc(OC)cc3)cc2)cc1,-9.0%,?,-2.2%,7.7,5.4,?
N/C(=N\OC(=O)Cc1ccccc1)c1cccc(Br)c1,36.2%,-5.9%,8.4%,10.7,47.6*,-1.2%
CC1(C)C(=O)CC[C@@]2(C)[C@H]1CC[C@@]1(C)CC3=C(CC[C@@H]12)[C@@]1(C)CCC(=O)C(C)(C)[C@@H]1CC3,11.7µM*,nt,?,nt,nt,1.0%
Cc1ccc2c(c1)sc(=NC(=O)c1cccs1)n2C,297.8%,-2.1%,402.0%,-0.9,0.3,-3.0%
Cc1cccc(C(=O)NCCc2csc(C)n2)c1,13.2%,3.3%,16.1%,-0.1,13.6,-11.8%
C/C(CC(=O)Nc1ccc2c(c1)OCCO2)=N\NC(=O)COc1ccc(C)cc1Br,6.6%,-5.4%,19.2%,1.2,16.4,-3.2%
CC(=Nc1ccccc1N)c1c(O)n(C)c(=O)[nH]c1=O,0.3%,-30.7%,?,50.0*,75.9*,-8.9%
Cc1nn(-c2ccccc2)c(C)c1/C=C/C(=O)OCC(=O)NC1CCS(=O)(=O)C1 (configuration not stated),-32.6%,nt,-2.6%,15.5*,22.0,4.1%
O=C(c1ccc(-c2nnc(-c3ccccc3)o2)cc1)N1CCCCCC1,84.8%,-12.8%,52.0%,15.4,82.6*,-2.1%
O=C(COc1ccccc1F)N1CCCc2ccccc21,0.0%,6.1%,-13.7%,22.4*,nt,1.6%
COc1cc(OC)cc(C(=O)NC(c2ccccc2)c2ccccc2)c1,?,9.2%,11.7µM*,-1.3,-19.4,?
CCOc1ccc(NC(=O)Nc2ccc(NC(C)=O)cc2)cc1,18.3%,nt,37.5%,2.8,21.7,-0.7%
CCOC(=O)Nc1cccc2ccccc12,nt,-4.4%,17.6%,6.3,11.8,5.1%
COc1ccccc1NC(=O)CN1C(=O)C2(OCCCO2)c2ccccc21,3.8%,-2.9%,-25.0%,-0.7,-11.6,-2.5%
CSCC(=O)N1CCCC(N2CCN(c3ccc(F)cc3)CC2)C1 (configuration not stated),-16.1%,15.3%,?,0.4,7.7,12.9%
COc1cccc(-c2cc3nc4c(c(NCC(C)(C)CN(C)C)n3n2)CCCC4)c1,5.4%,4.1%,0.2%,-1.5,-10.0,-0.2%
C=CCN(CC(=O)NCC1CCCO1)C(=O)CCC(=O)Nc1cc(C)on1 (configuration not stated),26.4%,-1.0%,?,-2.7,37.1,13.9%
CCc1ccc(CC(=S)N2CCOCC2)cc1,26.3%,nt,?,25.8*,62.3*,-3.3%
SMILES,Pf growth 48h,NS1 function inh,Pf growth 96h,CHX counter,Shiga toxin inh,SARS PLP yeast
COc1ccc(OC)c(S(=O)(=O)Nc2ccc(O)c3ccccc23)c1,1.17µM*,3.9%,nt,25.9*,34.6*,-45.9%
CCCCOc1ccc(Br)cc1/C(C)=N/NC1=NCCN1,4.65µM*,-22.3%,-10.0%,-5.5,-4.9,-41.1%
O=C(COc1ccccc1[N+](=O)[O-])N/N=C/c1cccc(OC(=O)c2ccc3c(c2)OCO3)c1,68.4%,5.9%,?,93.4*,94.7*,3.7%
CC(=O)N1CCN(C2=NC(=O)C(=C3CCCCC3)S2)CC1,?,7.2%,-19.1%,14.7,18.7*,-8.5%
O=C(C[n+]1ccccc1)N/N=C/c1cc(Br)cc(Br)c1O,?,-101.9%,?,-0.6,-1.4,-3.1%
CCc1nnc(NC(=O)c2ccc(COc3ccc(C)cc3)o2)s1,21.8%,1.4%,?,4.2,-7.9,-1.3%
Cn1nc(C(F)(F)F)c(C(=O)Nc2ccc(F)cc2F)c1Cl,-5.3%,nt,10.8%,-0.8,-25.4,-2.9%
CCn1c(SCC(=O)NC(=O)Nc2ccc3c(c2)OCCO3)nnc1-c1cccs1,nt,-30.8%,-23.2%,18.0*,45.7,2.7%
CC(=O)N1CCc2ccc(S(=O)(=O)N3CCN(C)CC3)cc21,12.1%,7.6%,2.6%,-1.4,-8.1,13.6%
O=C(N/N=C/c1ccc2c(c1)OCO2)c1ccc2ccccc2n1,12.7%,nt,-0.4%,26.4*,80.5,-5.7%
COc1ccc(-c2cn3cccnc3n2)cc1NC(=O)c1cccs1,2.8%,2.7%,11.7µM*,-7.8,-11.7,-5.6%
CCOC(=O)CSc1ccc(S(=O)(=O)N(C)C2CCCCC2)cc1[N+](=O)[O-],7.6%,-3.8%,nt,-3.5,-5.1,1.5%
Cc1ccc(NC(=O)Nc2ccccc2C(N)=O)cc1,49.8%,-2.8%,36.6%,28.6*,62.9*,0.4%
O=S(=O)(c1cccc2cccc(Cl)c12)N1CCCC1,3.6%,1.5%,82.3%,-5.6,-4.0,-0.5%
O=[N+]([O-])c1ccc(CSC2=NCCS2)cc1,31.9%,19.3%,-2.8%,26.8*,nt,1.9%
Cc1cc(NC(=O)CCC(=O)N(c2ccc(F)cc2)C2(C(=O)NC3CCCCC3)CCCC2)no1,?,-6.6%,128.2%,-5.7,14.0,?
CCN(CC)c1ccc(C(=O)N/N=C/c2ccccc2OC(F)F)cc1,10.4µM*,nt,?,25.7*,28.0,8.91µM*
